Laboratory results from PubChem BioAssay AID1159580 (chemical genetic matrix, 2015).
The campaign covered roughly 5,500 compounds. About 2,000 (36%) were called active. Inconclusive results (about 18%) are left out. This is one part of the list. A number with no mark means an inactive call. Rule as the data show it: active = normalized growth mostly below about 0.91 (no sharp cut-off); inconclusive = no clear call, values can overlap the other calls; inactive = mostly above about 0.92.

Assay: chemical genetic growth profiling, strain panel (AID 1159580);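 also: tested at 20 µM; growth read once vehicle control cultures reached saturation at 30 °C; 1 = growth at the plate median or of vehicle wells; lower values mean less growth of the strain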
Settings: S. cerevisiae deletion strains, growth OD
[1] = locus YAL040C, strain CLN3, hits give low values
[2] = locus YCL061C, strain MRC1 (second series), hits give low values
[3] = locus YDR150W, strain NUM1, hits give low values
[4] = locus YDR363W, strain ESC2, hits give low values
[5] = locus YER002W, strain NOP16, hits give low values
[6] = locus YGR229C, strain SMI1, hits give low values
[7] = locus YNL128W, strain TEP1, hits give low values
[8] = locus YNL175C, strain NOP13, hits give low values
[9] = locus YNL197C, strain WHI3, hits give low values
[10] = locus YOR083W, strain WHI5 (second series), hits give low values

CN1[C@@H](CC(=O)c2ccccc2)CCC[C@H]1C[C@H](O)c1ccccc1
normalized growth [1]: 1.01
normalized growth [2]: 1.01
normalized growth [3]: 1.01
normalized growth [4]: 0.984
normalized growth [5]: 1
normalized growth [6]: 0.99
normalized growth (locus YJR075W, strain HOC1, hits give low values): 1.01
normalized growth (locus YMR263W, strain SAP30, hits give low values): 1.01
normalized growth [7]: 1
normalized growth [8]: 1.02
normalized growth [9]: 1.01
normalized growth (locus YNL224C, strain SQS1, hits give low values): 1
normalized growth [10]: 1.02
normalized growth (locus YPL241C, strain CIN2, hits give low values): 1.01

CC(C)(C)c1ccc(C(O)CCCN2CCC(C(O)(c3ccccc3)c3ccccc3)CC2)cc1 (stereo unspecified)
normalized growth (locus YAL013W, strain DEP1, hits give low values): 0.984
normalized growth [1]: 0.991
normalized growth [2]: 1
normalized growth [3]: 1.01
normalized growth [4]: 1
normalized growth [5]: 1.22 [resistant] (active)
normalized growth [6]: 0.936
normalized growth (locus YHR030C, strain SLT2, hits give low values): 0.952
normalized growth (locus YHR079C, strain IRE1, hits give low values): 0.941
normalized growth (locus YJL095W, strain BCK1, hits give low values): 0.973
normalized growth (locus YJR066W, strain TOR1, hits give low values): 0.972
normalized growth (locus YLR113W, strain HOG1, hits give low values): 0.978
normalized growth (locus YMR307W, strain GAS1, hits give low values): 1.01
normalized growth [7]: 1.09
normalized growth (locus YNL153C, strain GIM3, hits give low values): 1.01
normalized growth [8]: 1.25 [resistant] (active)
normalized growth (locus YNL183C, strain NPR1, hits give low values): 0.936
normalized growth [9]: 1.15 [resistant] (active)
normalized growth [10]: 1.05
normalized growth (locus YOR231W, strain MKK1, hits give low values): 0.966
normalized growth (locus YPL055C, strain LGE1, hits give low values): 0.978
normalized growth (locus YPL256C, strain CLN2, hits give low values): 0.955
